From PubChem BioAssay
Activity calls are given as the source filed them.

Key:
Albumin (Bos taurus) = Albumin (Bos taurus) (UniProt P02769); experiment: compounds binding labelled BSA control protein – biochemical, small-molecule microarray, Alexa647 label, 635/667 nm fluorescence, artefact control for SMM control protein annotation, profiling panel (AID 1118); conditions: BSA-A647 binding, fluorescence 635 nm, higher = more signal;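 further: score merges 667 nm emission intensity and signal-to-noise per printed compound spot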
Chain of Albumin (Bos taurus) (P02769 whole entry, looked up): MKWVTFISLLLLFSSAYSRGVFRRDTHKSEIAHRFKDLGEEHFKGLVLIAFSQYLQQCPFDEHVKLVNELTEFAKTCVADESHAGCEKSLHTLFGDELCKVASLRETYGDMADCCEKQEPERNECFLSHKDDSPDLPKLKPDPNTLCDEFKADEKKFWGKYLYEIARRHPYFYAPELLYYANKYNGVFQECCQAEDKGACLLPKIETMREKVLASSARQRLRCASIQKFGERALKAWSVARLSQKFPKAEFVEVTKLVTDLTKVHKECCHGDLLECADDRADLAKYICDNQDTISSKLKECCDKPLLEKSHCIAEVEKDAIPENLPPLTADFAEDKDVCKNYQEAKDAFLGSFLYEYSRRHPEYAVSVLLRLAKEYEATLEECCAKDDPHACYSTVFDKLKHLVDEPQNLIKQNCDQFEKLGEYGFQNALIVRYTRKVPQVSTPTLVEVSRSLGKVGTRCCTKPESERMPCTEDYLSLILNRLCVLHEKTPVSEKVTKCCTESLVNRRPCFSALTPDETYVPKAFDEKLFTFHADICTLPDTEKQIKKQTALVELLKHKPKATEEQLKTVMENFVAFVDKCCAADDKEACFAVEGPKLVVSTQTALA

[1] = probe aXIP binding to arrayed compounds – biochemical, NeuroSMM set, 635/667 nm fluorescence, primary screen (AID 1119); conditions: small-molecule microarray, higher = more signal, called active from +8 up or from −8 down;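 further: probe is the protein aXip251-270 applied at 1 µg/mL to compound-printed slides; binding of probe to printed compounds measured as 667 nm fluorescence plus signal to noise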
[2] = probe aNOTCH3 binding on compound microarray – biochemical, small-molecule microarray, 635/667 nm fluorescence, primary screen (AID 1120); conditions: higher = more signal;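 further: probe is a biotin-tagged antibody raised against NOTCH3 rather than NOTCH3 protein; score merges spot fluorescence near 667 nm with spot signal to noise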
[3] = probe aNOTCH2 binding on compound microarray – biochemical, small-molecule microarray, 635/667 nm fluorescence, primary screen (AID 1121); conditions: higher = more signal;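 further: score merges feature fluorescence read at 667 nm with its signal to noise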
[4] = molecular target: Carbonic anhydrase 2 (Homo sapiens) (UniProt P00918); experiment: compounds binding carbonic anhydrase 2 – biochemical, small-molecule microarray, Alexa647-labelled CAII, profiling panel (AID 1122); conditions: CAII-A647 binding fluorescence, higher = more signal
[5] = COS7 lysate on small-molecule microarray, probe aHis, 635 nm (AID 1123); conditions: COS7 cell lysate, fluorescence, higher = more signal;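 further: z-score combines 667nm fluorescence intensity with signal-to-noise per printed compound spot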
[6] = probe aLAP1 signal on lysate-treated microarray – cell lysate, small-molecule microarray, COS7 lysate, primary screen (AID 1124); conditions: probe aLAP1, fluorescence, higher = more signal;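 further: lysate comes from COS7 cells expressing LAP1 and is applied at 0.3 µg/mL; score merges spot fluorescence near 667 nm with signal-to-noise over triplicate slides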
Sam68 (KHDRBS1) = experiment: compounds binding KHDRBS1 protein – biochemical, small-molecule microarray, 635 nm fluorescence, primary screen (AID 1125); conditions: higher = more signal;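 further: score merges 667 nm channel intensity with signal to noise over triplicate slides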
[7] = test system: Chordin-like protein 2 (CHRDL2); experiment: compounds binding chordin-like 2 – biochemical, small-molecule microarray, 635 nm fluorescence, primary screen (AID 1126); conditions: fluorescence 635 nm, higher = more signal;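 further: printed compound slides probed with Chrdl2 protein at 4 µg/mL for 1 h at 4 C; score merges 667 nm emission intensity with signal to noise over three replicate slides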
[8] = molecular target: Concanavalin-A (Canavalia ensiformis) (UniProt P02866); experiment: compounds binding concanavalin A lectin – biochemical, small-molecule microarray, Alexa647 label, 635 nm, artefact control for SMM control protein annotation, primary screen (AID 1127); conditions: ConA-A647 binding fluorescence, higher = more signal;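 further: z combines 667 nm emission intensity with signal-to-noise across three replicate slides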
Chain of Concanavalin-A (Canavalia ensiformis) (P02866 whole entry, looked up): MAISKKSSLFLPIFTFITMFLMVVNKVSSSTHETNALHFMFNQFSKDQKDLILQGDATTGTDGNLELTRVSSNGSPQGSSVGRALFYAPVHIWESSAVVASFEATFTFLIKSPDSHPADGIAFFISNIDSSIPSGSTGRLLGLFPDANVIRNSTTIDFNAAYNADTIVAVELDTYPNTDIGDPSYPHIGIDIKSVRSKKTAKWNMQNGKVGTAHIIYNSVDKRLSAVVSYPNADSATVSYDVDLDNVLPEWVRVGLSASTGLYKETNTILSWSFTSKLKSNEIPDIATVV

Structure (SMILES)	composite z-score (Albumin (Bos taurus))	composite Z-score [1]	composite z-score [2]	composite z-score [3]	composite z-score [4]	composite z-score [5]	composite z-score [6]	composite z-score (Sam68 (KHDRBS1))	composite z-score [7]	composite z-score [8]
O=C1O[C@@H](c2ccccc2)[C@@H](c2ccccc2)N2[C@@H](c3ccc(OCCO)cc3)[C@]3(C(=O)Nc4ccc(C#CC5=CCCCC5)cc43)[C@@H](C(=O)NC[C@H](O)c3ccccc3)[C@H]12	-0.948	-0.176 (inactive)	1.03	0.338	0.117	1.57	0.109	1.3	1.16	1.17
C=CC[C@@]1(C(=O)NCCCOC)N=C(c2ccc(OCCCO)cc2)O[C@@H]1c1ccccc1	0.8	0.604 (inactive)	0.169	0.0977	0.597	3.2	0.601	0.316	-0.919	0.174
[N-]=[N+]=Nc1ccccc1C[C@@]1(C(N)=O)N=C(c2ccc(OCCCO)cc2)O[C@@H]1c1ccccc1N=[N+]=[N-]	1.01	0.127 (inactive)	0.0059	0.0342	0.441	1.34	-0.0264	0.666	-0.359	0.716
COc1ccc(C#Cc2ccc3c(c2)[C@]2(C(=O)N3)[C@H](c3ccc(OCCO)cc3)N3[C@H](c4ccccc4)[C@H](c4ccccc4)OC(=O)[C@H]3[C@@H]2C(=O)NC[C@H](O)c2ccccc2)cc1	0.615	-0.128 (inactive)	0.779	-0.0531	0.496	1.71	0.117	1.3	0.152	1.02
N#Cc1ccc(NN2C(C(O)c3ccc(Br)cc3)C=CC3C(=O)N(c4ccccc4)C(=O)C32)cc1 (stereo not given)	0.539	0.718 (inactive)	0.43	0.357	0.721	3.24	1.35	0.83	0.195	1.07
O=C1OCCC=C[C@H]2OC34C=CCN(Cn5nnc6ccccc65)C(=O)[C@H]3N(CCCO)C(=O)[C@@H]4C12 (stereo not given in full)	-0.841	-0.0287 (inactive)	-0.353	-0.13	0.0109	-1.05	1.45	-0.674	-0.433	-1.2
C=CCC(OC(C)=O)[C@@H]1[C@@H](N(Cc2ccc(-c3cccc(C(F)(F)F)c3)o2)C(=O)Cc2ccc(OC)cc2)c2cc(OCCCO)ccc2N1C(=O)c1ccc(-c2ccccc2)cc1 (stereo not given in full)	0.0925	-0.4 (inactive)	0.0711	0.0178	0.251	0.206	-0.155	0.272	0.121	-0.94
COCCCNC(=O)[C@@]1(Sc2ccc(C)cc2)CC(=O)N(C2Cc3ccccc3C2)[C@@H]1c1ccc(CO)cc1	0.0753	1.23 (inactive)	-0.157	-0.181	0.748	0.537	0.352	0.209	-1.86	0.163
O=C1O[C@@H](c2ccccc2)[C@@H](c2ccccc2)N2[C@@H](c3ccc(O)cc3)[C@]3(C(=O)Nc4ccc(C#CCCO)cc43)[C@@H](C(=O)N3CCN(c4ncccn4)CC3)[C@H]12	-0.777	0.698 (inactive)	0.148	-0.457	0.523	0.457	-0.143	1.11	1.14	1.12
[N-]=[N+]=NCc1ccccc1[C@@H]1OC(c2ccc(OCCCO)cc2)=N[C@]1(CCS(=O)(=O)c1ccccc1)C(=O)O	0.951	0.0313 (inactive)	0.0311	-0.0145	0.786	1.6	0.0649	0.585	-1.92	0.448
CCCCCN1CC=CC23O[C@@H]4C=CCCOC(=O)C4[C@H]2C(=O)N(CCCCCCO)[C@@H]3C1=O (stereo not given in full)	-0.587	0.976 (inactive)	-0.252	-0.203	0.861	2.33	0.0488	0.0067	-0.856	-0.52
CC1CC/C=C\[C@H]2OC34C=CCN(Cc5ccccc5)C(=O)[C@H]3N(C(CO)C(C)C)C(=O)[C@@H]4C2C(=O)O1 (stereo not given in full)	-1.39	-0.263 (inactive)	0.0666	-0.0418	0.821	0.152	0.219	-0.271	-0.398	-0.355
COCC(=C=CC[C@H](O)c1ccccc1OCCO)C[C@H](O)c1ccccn1	0.519	0.2 (inactive)	-0.116	-0.0984	0.426	-0.0733	-0.144	0.544	-0.123	0.215
C=CCC(OC(C)=O)[C@@H]1[C@@H](N(Cc2cc3ccccc3o2)C(=O)Cc2ccc(F)cc2)c2cc(OCCCO)ccc2N1C(=O)Cc1ccc2ccccc2c1 (stereo not given in full)	0.533	0.242 (inactive)	-0.0311	-0.104	-0.208	0.615	-0.0657	-0.39	-0.21	0.296
Cc1ccc(S[C@]2(C(=O)NCC(F)(F)F)CC(=O)N(Cc3cc(C(F)(F)F)cc(C(F)(F)F)c3)[C@@H]2c2ccc(CO)cc2)cc1	-0.658	-0.0775 (inactive)	-0.229	-0.164	0.802	-0.551	-0.238	-0.36	-1.19	-0.183
COc1ccccc1CN1C(=O)c2ccccc2[C@](Cc2ccccc2I)(C(=O)O)[C@@H]1c1ccc(CO)cc1	0.76	0.114 (inactive)	0.0961	-0.0238	0.328	2	0.704	1.27	0.227	1.18
